Results taken from PubChem BioAssay.
The source made the active and inactive calls.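 Rule for the calls: active = inhibition of the reporter signal at or above 50%; inactive = inhibition below 50%.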

Assay: TLR3 IRF3 reporter activation blockers – cell-based, poly I:C stimulus, luciferase, 10K MLSCN set, primary screen (AID 602277)
Settings: HEK293-TLR3 RL24 IRF3 luciferase reporter, at 10 µM, active compounds read high

| Structure (SMILES) | inhibition |
| --- | --- |
| Cc1[nH]c(C(=O)N2CCCCC2)c(C)c1C(=O)NC1CCCCC1 | 4.54% (inactive) |
| COc1ccc(OC)c(CNC(=O)COc2cc(=O)n(C)c3ccccc23)c1 | 6.23% (inactive) |
| CCc1nnc(NC(=O)C2CC(=O)N(Cc3ccco3)C2)s1 (centres undefined) | 22.1% (inactive) |
| Oc1cccc(C=NCc2ccccc2)c1O | 41.8% (inactive) |
| COc1ccc(-c2noc(CCCC(=O)O)n2)cc1 | 86.3% (active) |
| CC(C)c1nnc(NC(=O)c2cnccn2)s1 | -13.6% (inactive) |
| Cc1cc(=O)n2nc(N3CCCC(C(=O)N4CCN(C)CC4)C3)sc2n1 (centres undefined) | 5.83% (inactive) |
| O=S(=O)(Cc1ccccc1)N1CCCCCC1 | 4.76% (inactive) |
| Cc1[nH]nc2c1C1(C(=O)N(Cc3ccc(Cl)cc3)c3ccccc31)C(C#N)=C(N)O2 (centres undefined) | 0.315% (inactive) |
| C=CCn1c(COc2ccccc2)nnc1SCC(=O)C(C)(C)C | 22.7% (inactive) |
| Nn1c(SCC(=O)Nc2ccc(F)cc2)nnc1-c1cccnc1 | 25.6% (inactive) |
| Cc1ccc(S(=O)(=O)N2CCOCC2)cc1C(=O)Nc1nc(-c2cccnc2)cs1 | 15.3% (inactive) |
| C=CCN(C(=O)CNS(=O)(=O)c1ccccc1)C(C(=O)NCCOC)c1ccncc1 (centres undefined) | 5.34% (inactive) |
| O=C(CCn1c(=S)[nH]c2cc3c(cc2c1=O)OCO3)N1CCN(C2CCCCC2)CC1 | 33.1% (inactive) |
| CC(C)OC(=O)CN1C(=O)C(C)(C)Oc2ccc(C(=O)NC3CC3)cc21 | 17.5% (inactive) |
| C/C(N)=C(/C#N)C(=O)COC(=O)c1cc(C)n(-c2ccc(F)cc2)c1C | -211% (inactive) |
| O=C(Nc1cccc(F)c1)C1C2C=CC3(CN(CCCN4CCOCC4)C(=O)C13)O2 (centres undefined) | 12.3% (inactive) |
| CCOc1ccc2nc(SCC(=O)N3CCCCCC3)c(C#N)cc2c1 | -24.8% (inactive) |
| CCOC(=O)N(C)c1ccc(C(O)(C(F)(F)F)C(F)(F)F)cc1 | 100% (active) |
| CCOC(=O)c1sc(NC(=O)CSc2nnc3c4ccccc4n(CC)c3n2)nc1C | 7.93% (inactive) |

| Structure (SMILES) | inhibition |
| --- | --- |
| COc1cc(CN(C)CC(=O)c2[nH]c(C)c(C(C)=O)c2C)ccc1OC(F)F | -82.6% (inactive) |
| CCCCn1c(SCC(=O)N2CC(=O)Nc3ccccc32)nnc1-c1ccoc1C | 19.3% (inactive) |
| CCOC(=O)c1ccc(N=c2sc(C(=O)OC)cc(=O)n2Cc2ccco2)cc1 | 77.4% (active) |
| CCOC(=O)CN(C(=O)CSc1nnc(-c2ccncc2)n1CCCN(C)C)c1ccccc1 | 30.4% (inactive) |
| CCOC(=O)N1CCN(c2c(NCCN(C)Cc3ccccc3)c(=O)c2=O)CC1 | 6.95% (inactive) |
| Clc1cccc(N2CCN(Cc3nc(-c4ccccc4)no3)CC2)c1 | 29.2% (inactive) |
| COc1ccccc1CN1CC(C(=O)NCc2cccnc2)CC1=O (centres undefined) | 29.2% (inactive) |
| COc1cccc(C2C(C(N)=O)=C(C)Nc3nc(-c4ccccc4Cl)nn32)c1 (centres undefined) | 40.8% (inactive) |
| CCOc1cccc(C(=O)N(Cc2ccco2)C2CCS(=O)(=O)C2)c1 (centres undefined) | 13.7% (inactive) |
| CCOC(=O)N1CCC(NC(=O)c2cc(C(=O)NC3CCCC3)ccc2CO)CC1 | 32% (inactive) |
| COc1ccc(Br)cc1CNC(=O)C1CCCN(S(C)(=O)=O)C1 (centres undefined) | 33.6% (inactive) |
| Cc1nc2c(C(=O)O)cnn2c(C)c1Cc1ccccc1F | -3.96% (inactive) |
| O=c1[nH]c(N2CCCCC2)nc2c1CCCC2 | 12.8% (inactive) |
| CC(C)(C)NC(=O)C(c1ccco1)N(C(=O)Cn1nnc(-c2ccc(F)cc2)n1)c1ccccc1F (centres undefined) | 39.7% (inactive) |
| O=C(Nc1ccccc1N1CCOCC1)c1ccc2ccccc2n1 | -46% (inactive) |
| Nc1nc2n(n1)C(c1cccc(Br)c1)CC(c1ccccc1)N2 (centres undefined) | 37% (inactive) |
| CCN(C(=O)c1cc(Cl)ccc1OC)c1ccccc1 | 48.8% (inactive) |
| CC(C)[C@H](NC(=O)OC(C)(C)C)c1nnc(SCc2cccc(F)c2)o1 | 19.5% (inactive) |
| CC(=O)NS(=O)(=O)c1ccc(NC(=O)c2ccccc2F)cc1 | 8.62% (inactive) |
